A selection follows.
HT1080-NT tox = kills 2HG-producing HT-1080-NT fibrosarcoma cells; HT-1080-NT fibrosarcoma viability, CellTiter-Glo ATP luminescence, 48 h; Potency, µM (titrated, usually from 46.1 µM), for inactives: at the top dose activity, negative = less viability, most hits filed as cytotoxic; 1.6% of 360,000 active;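 further: NT is the 2HG producing partner of a matched IDH1 knockdown line; potency means the concentration at half of the fitted maximal effect; 0% = DMSO-treated cells and -100% = media-only wells without cells; nearly all actives have a fitted effect of over 55% in size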
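Read-out is CellTiter-Glo luminescence after 10 minutes at room temperature, following 48 hours' compound treatment of HT-1080-NT cells (750 cells/well, RPMI, 5% FBS, 37 degrees C).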
KB-3-1 cytotox = kills parental KB-3-1 adenocarcinoma cells; Potency, µM (doses to about 46.1 µM), actives largely listed as cytotoxic; 1.4% of 400,000 active; AID 1347075; KB-3-1 viability, CellTiter-Glo ATP luminescence, 72 h; further: potency means the concentration at half of the fitted maximal effect; on the % scale 0 is the no-effect control and ±100 the full control effect; nearly all actives have a fitted effect of over 60% in size
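Parental KB-3-1 adenocarcinoma cells in phenol-red-free DMEM with 10% FBS were pin-treated with compounds at several concentrations, incubated 72 h at 37 °C, and viability read by CellTiter-Glo luminescence; concentration-effect curves were fitted after normalization.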
KB-V1 cytotox = kills drug-selected multidrug resistant KB-V1 cells; KB-V1 MDR cells viability, CellTiter-Glo, 72 h; Potency, µM (series often up to 46.1 µM), actives largely listed as cytotoxic; 3.4% of 400,000 active; further: potency means the concentration at half of the fitted maximal effect; on the % scale 0 is the no-effect control and ±100 the full control effect; nearly all actives have a fitted effect of over 60% in size
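KB-V1, DMEM (no phenol red) + 10% FBS; cpd pin-transferred, titration series; 72 h, 37 degrees C; CellTiter-Glo, luminescence. Data normalized, curve-fit.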
HT1080 IDH1KD tx = kills HT-1080 cells with IDH1 knockdown; HT-1080 IDH1 knockdown viability, ATP luminescence, 48 h; Potency, µM (highest dose often 46.1 µM), inactives show at the top dose activity, negative = toxicity, hits mostly cytotoxic; 2% of 360,000 active;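 further: potency means the concentration at half of the fitted maximal effect; 0% = DMSO wells and -100% = cell-free medium wells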
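Viability of IDH1-knockdown HT-1080 fibrosarcoma cells was assessed by CellTiter-Glo after 48 h at 37 °C with titrated compound; concentration-effect curves were classified by fit quality and response size.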
ATXN2 expr inh = inhibitors of ATXN2 expression; 0.72% of 360,000 active; AID 1745845; HEK-293 ATXN2-luciferase reporter, luminescence, 24 h; Potency, µM (series often up to 57 µM), for the others: at the top dose activity change, negative = inhibition, hits mostly inhibitors; further: potency means the concentration at half of the fitted maximal effect; on the % scale 0 is the no-effect control and ±100 the full control effect; nearly all actives have a fitted effect of over 55% in size
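ATXN2-luciferase reporter cells (luciferase flanked by upstream and downstream ATXN2 gene portions) were treated 24 h at 37 °C with compounds at up to 57 uM. SteadyGlo luminescence gave expression; GF-AFC fluorescence gave viability.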
ATXN viability = viability counter-screen for ATXN expression inhibitors | S2 cells (HEK-293 line with an ATXN2-luciferase reporter) viability, CellTiter-Fluor protease fluorescence, 24 h | Potency, µM (top dose mostly 56.7 µM), actives largely listed as cytotoxic | 0.49% of 400,000 active | AID 651635; further: potency means the concentration at half of the fitted maximal effect; nearly all actives have a fitted effect of over 40% in size
SK-N-SH 3D tox = kills SK-N-SH neuroblastoma spheroids in orthogonal 3D test; shares compounds with ATXN2 expr inh; SK-N-SH 3D spheroid viability, PI/Hoechst imaging, 72 h; Potency, µM (highest dose often 30.7 µM), actives largely listed as inhibitors; 70% of 65 active
SJ-GBM2 3D tox = reduced viability of SJ-GBM2 3D spheroids, orthogonal test | SJ-GBM2 3D spheroid viability, PI/Hoechst imaging, 72 h | AID 1347136 | Potency, µM (titrated, usually from 30.7 µM), usual class: inhibitors | 80% of 65 active | shares compounds with ATXN2 expr inh
Daoy spheroid = reduced viability of Daoy 3D spheroids, orthogonal test; shares compounds with ATXN2 expr inh; Daoy 3D spheroid viability, PI/Hoechst imaging, 72 h; Potency, µM (doses to about 30.7 µM), actives largely listed as inhibitors; 50% of 65 active
TC32 3D casp = caspase activation in TC32 3D spheroids, orthogonal test | shares compounds with ATXN2 expr inh | AID 1347138 | Potency, µM (top dose mostly 30.7 µM), most hits filed as inhibitors | 30% of 65 active | TC32 3D spheroids, caspase-3/7 fluorescence imaging, 24 h
TC32 3D tox = reduced viability of TC32 3D spheroids, orthogonal test; Potency, µM (doses to about 30.7 µM), hits mostly inhibitors; TC32 3D spheroid viability, PI/Hoechst imaging, 72 h; 60% of 65 active; shares compounds with ATXN2 expr inh; AID 1347139
MG63 spheroid = MG-63 (6-TG R) 3D spheroid viability loss; shares compounds with ATXN2 expr inh; MG-63 (6-TG R) 3D spheroid viability, PI/Hoechst imaging, 72 h; Potency, µM (doses to about 30.7 µM), hits mostly inhibitors; 50% of 65 active
RD spheroid = RD 3D spheroid viability loss. shares compounds with ATXN2 expr inh. 50% of 65 active. AID 1347141. Potency, µM (series often up to 30.7 µM), usual class: inhibitors. RD rhabdomyosarcoma 3D spheroid viability, PI/Hoechst imaging, 72 h
Numbers without * were called inactive; i = inactive; ? = inconclusive; nt = no result given; ! = not confirmed by another sample. The call rests on the fitted dose curve; in most records, active means well fitted curve in the direction sought with a large enough effect; inconclusive means small, poorly fitted or top-dose-only effect, or another doubt; inactive means no such curve, though single readings can be large; an effect the other way counts as inactive or inconclusive.

SMILES	HT1080-NT tox	KB-3-1 cytotox	KB-V1 cytotox	HT1080 IDH1KD tx	ATXN2 expr inh	ATXN viability	others
COc1cc([C@@H]2c3cc4c(cc3[C@H](O)[C@H]3COC(=O)[C@H]23)OCO4)cc(OC)c1OC	?	0.103µM*!	0.259µM*	0.0065µM*	-4.4%	?	SK-N-SH 3D tox=0.0228µM*;SJ-GBM2 3D tox=0.0362µM*;Daoy spheroid=?;TC32 3D casp=0.0574µM*;TC32 3D tox=0.0574µM*;MG63 spheroid=?;RD spheroid=0.0456µM*
CC(Cc1ccccc1)NCCCCl (stereo not given)	nt	nt	nt	nt	-7.7%	i
CC1=NCCc2c1[nH]c1cc(O)ccc21	18.5%	i	i	-12.2%	2.0%	nt
CC1OC(C)OC(C)O1 (stereo not given)	nt	nt	nt	nt	7.7%	i
CCCCOC(=O)n1c(=O)oc2ccc(S(=O)(=O)N3CCCCC3)cc21	-17.1%	?	i	?	-14.2%	i
CC(C)CC[C@@H](O)[C@](C)(O)C1CC[C@@]2(O)C3=CC(=O)[C@@H]4C[C@@H](O)[C@@H](O)C[C@]4(C)C3CC[C@]12C (stereo not given in full)	?	i	i	9.5%	-0.7%	i
Cc1ccc2c(c1)C1CN(C)CCC1N2C(=O)c1ccco1 (stereo not given)	0.0%	i	?	?	-8.6%	i
Cc1ccccc1C(=O)N1Cc2cnnn2-c2ccccc2C1C#N (stereo not given)	10.7%	i	i	13.2%	7.3%	i
C[C@H](CO)N1C[C@H](C)[C@H](CN(C)C(=O)N[C@H](C)c2ccccc2)OCc2ccccc2-c2c(n(C)c3ccccc23)C1=O	-3.5%	?	i	-7.9%	-17.9%	?
C[C@]12Cc3cn[nH]c3C[C@@H]1CC[C@@H]1[C@@H]2CC[C@@]2(C)[C@H]1CC[C@]2(C)O	nt	nt	nt	nt	-10.5%	i
COc1ccc(-n2nnnc2C(c2ccccc2OC(F)(F)F)N2CCC(n3c(=O)[nH]c4ccccc43)CC2)cc1 (stereo not given)	?	?	i	?	?	?
O=C1NCN(c2ccccc2)C12CCN(C(c1cccs1)c1nnnn1C1CCCC1)CC2 (stereo not given)	-12.8%	i	i	-17.4%	?	?
Cc1nc2cc(-c3cccc(F)c3)nn2c(C)c1CCC(=O)N1CCC2(CC1)OCCO2	3.0%	i	?	15.4%	?	i
CN(C)CCc1c[nH]c2cccc(O)c12	nt	nt	nt	nt	?	i
CCCN1CCO[C@@H]2c3cc(O)ccc3OC[C@@H]21	nt	nt	nt	nt	13.1%	nt
COc1ccc2c(c1)CCc1c(C(=O)Nc3c(C)nn(Cc4ccccc4C)c3C)noc1-2	nt	i	i	nt	0.0%	?
COc1ccc(C=C(C(=O)O)c2ccc(OC)cc2)cc1	5.4%	i	i	2.7%	17.3%	?
Cc1ccc2c(c1)[C@]13CCCC[C@@H]1[C@H](C2)N(C)CC3	nt	nt	nt	nt	nt	i
O=C(CSc1nc(-c2ccccc2)c(-c2ccccc2)[nH]1)Nc1nccs1	?	i	i	?	?	?
CC(=O)c1ccc2c(c1)N(CCCN(C)C)c1ccccc1S2	?	i	?	-78.2%	?	?
CC(=O)[C@@]1(O)CC[C@H]2[C@@H]3CCC4=CC(=O)CC[C@]4(C)C3(F)[C@@H](O)C[C@@]21C (stereo not given in full)	nt	nt	nt	nt	nt	i
CC(C)(C)NC[C@H](O)c1ccc(O)cc1Cl	nt	nt	nt	nt	14.0%	?
O=C1/C(=C/c2ccc(N(CCCl)CCCl)cc2)Cc2ccccc21	nt	i	i	nt	nt	nt
N#CCn1c(CCl)nc2ccccc2c1=O	-7.3%	?	i	-5.4%	?	?
Cc1cc(C)c(C(=O)COC(=O)Cn2nc(-c3ccccc3)oc2=O)cc1C	17.1%	i	?	?	6.6%	i
